# Source: PubChem (National Center for Advancing Translational Sciences (NCATS))
# DT40 TDP1 no CPT – qHTS for Inhibitors of human tyrosyl-DNA phosphodiesterase 1 (TDP1): qHTS in cells in absence of CPT; Potency, µM (series often up to 46.2 µM), for the others: at the top dose activity change, negative = growth inhibition, usual class: inhibitors; actives 15% (n = 420,000); DT40 Tdp1-/- hTDP1 cells, no CPT, ATP luminescence, 48 h; also: % is scaled to controls: 0 for no effect and ±100 for the full control effect; nearly all actives have a fitted effect of over 55% in size
#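 Camptothecin absent (DMSO only). Human TDP1-complemented DT40 knockout cells, 400 cells/well, 37 °C for minimum 48 hr; ATP measured via CellTiter-Glo, 30 min dark incubation, luminescence.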
# HT1080NT lethal – kills 2HG-producing HT-1080-NT fibrosarcoma cells | HT-1080-NT fibrosarcoma viability, CellTiter-Glo ATP luminescence, 48 h | Potency, µM (titrated, usually from 46.1 µM), for inactives: at the highest dose activity, negative = less viability, actives largely listed as cytotoxic | actives 1.6% (n = 360,000);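 also: NT is the 2HG producing partner of a matched IDH1 knockdown line; 0% = DMSO-treated cells and -100% = media-only wells without cells; nearly all actives have a fitted effect of over 55% in size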
#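 Toxicity toward the 2HG-producing NT line was scored as %Activity, normalised to DMSO and no-cell wells, from CellTiter-Glo luminescence after 48 hours' treatment.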
# DT40 TDP1 CPT – DT40-hTDP1 cell growth loss with CPT. chicken DT40 Tdp1-/-;hTDP1 cells + 20 nM CPT, ATP luminescence, 48 h. Potency, µM (titrated, usually from 46.2 µM), for the others: at the highest dose activity change, negative = growth inhibition, hits mostly inhibitors. actives 12% (n = 420,000). AID 686979; also: % is scaled to controls: 0 for no effect and ±100 for the full control effect; nearly all actives have a fitted effect of over 55% in size
#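 Chicken DT40 Tdp1-/- cells complemented with human TDP1, 400 cells/well, exposed to compounds plus 20 nM camptothecin for at least 48 h at 37 C; viability read as ATP content by CellTiter-Glo luminescence.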
# TGFb SMAD3 inh – blocks TGF-b signaling. Potency, µM (series often up to 46.1 µM), for the others: at the top dose activity, negative = inhibition, most hits filed as inhibitors. HepG2 CAGA-GFP TGF-b/SMAD3 reporter, GFP fluorescence, 18 h; TGF-beta stimulated, 500 pg/mL final. actives 1.2% (n = 410,000); also: % is scaled to controls: 0 for no effect and ±100 for the full control effect; nearly all actives have a fitted effect of over 65% in size
#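 Read-out: total well GFP (ex488/em500-530) summed from mean per-cell fluorescence. Cells: HEPG2 CAGA-GFP, 1% FBS DMEM, 18 h at 37 degrees C with 500 pg/mL final TGF-beta. Unstimulated wells served as the full-inhibition control; stimulated DMSO wells = 0%.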
# HT1080 IDH1KD tx – toxicity to HT-1080 IDH1 knockdown cells (counter line) | HT-1080 IDH1 knockdown viability, ATP luminescence, 48 h | Potency, µM (titrated, usually from 46.1 µM), for inactives: top-dose activity, negative = toxicity, hits mostly cytotoxic | actives 2% (n = 360,000) | AID 686971;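 also: 0% = DMSO wells and -100% = cell-free medium wells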
#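 In this qHTS, HT-1080 cells depleted of IDH1 are exposed for 48 h at 37 °C to compound titrations. Toxicity is scored from CellTiter-Glo luminescence, with DMSO as full viability and medium alone as none.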
# HepG2 tox – counter-screen for TGF-b inhibitors: cytotoxicity in HepG2 cells; HepG2 CAGA-GFP viability, ATP luminescence, 18 h; AID 588856; Potency, µM (series often up to 46.1 µM), without a hit: at the top dose activity change, negative = cytotoxicity, usual class: cytotoxic; actives 0.76% (n = 410,000)
#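 CellTiter-Glo luminescence gave cytotoxicity after 18 hours at 37 degrees C. The cells were HepG2 CAGA-GFP in 1% FBS DMEM, stimulated with 500 pg/mL TGF-beta after compound addition. %Activity was normalised to no-cell wells (complete cell-killing) and DMSO (no toxicity), and curves were fitted and classified.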
# The depositor's hits bear a star; ? = inconclusive; . = no result shown; [ ] = remark or other dose. This is a sample that favours compounds with a hit; in the whole collection about 17% have one here. Calls follow the shape of the dose curve; as a rule, active = well fitted curve in the direction sought with a large enough effect; inconclusive = small, poorly fitted or top-dose-only effect, or another doubt; inactive = no such curve, though single readings can be large; an effect the other way counts as inactive or inconclusive. Potency is read from the fitted curve at half-maximal effect.
SMILES,DT40 TDP1 no CPT,HT1080NT lethal,DT40 TDP1 CPT,TGFb SMAD3 inh,HT1080 IDH1KD tx,HepG2 tox
O=C(c1ccco1)n1nc(-c2cccnc2)nc1NCc1ccco1,23.1µM*,-0.5%,?,0.0%,-0.5%,0.0%
CCCOc1ccc(CNC(=O)c2oc3ccc4c(c3c2C)C(=O)CC(C)(CC)O4)cc1 (configuration not stated),16.4µM*,.,16.4µM*,?,.,4.1%
Cc1noc(/C=C/c2ccco2)c1S(=O)(=O)N1CCC(C(=O)N2CCc3ccccc3C2)CC1,18.4µM*,-15.1%,20.6µM*,-16.0%,-17.1%,-22.7%
CC12CCC(C(=O)N(Cc3ccccc3)Cc3ccccc3)(OC1=O)C2(C)C (configuration not stated),?,-7.3%,18.4µM*,-6.6%,-14.1%,-18.2%
COc1ccccc1/C=C/C(=O)Nc1ccc2c(c1)CCC2,11.6µM*,-2.8%,-27.4%,0.0%,-2.3%,-18.3%
O=c1cc(-c2ccccc2)nc(Sc2ccc([N+](=O)[O-])cc2[N+](=O)[O-])[nH]1,?,-0.9%,?,?,-24.1%,-67.8%
O=C(NCC(c1ccco1)N1CCCC1)c1ccc(Cl)c(S(=O)(=O)N2CCc3ccccc32)c1 (configuration not stated),7.31µM*,-24.9%,8.2µM*,?,?,-19.5%
CCn1c2ccccc2c2cc(NC(=O)COc3cc(C)ccc3C)ccc21,9.2µM*,.,?,15.0%,.,0.9%
CCOc1ccc(OCc2ccc(C(=O)NN=Cc3ccc[nH]3)cc2)cc1,-11.4%,0.651µM*,-11.2%,-19.9%,?,-17.4%
O=C(CN1CCN(c2ccc(O)cc2)CC1)Nc1ccccc1C(=O)NCCc1ccccc1,25.9µM*,-2.8%,?,2.4%,-0.1%,-32.0%
Cc1c(C(=O)NCc2cccc(Br)c2)oc2ccc3c(c12)C(=O)CC(C)(C)O3,14.6µM*,.,?,.,.,-7.1%
CCCCNc1nc(Oc2ccc(OCC(N)=O)nn2)nc(N2CCOCC2)n1,2.3%,.,2.7%,-3.9%,.,-3.5%
C/C(CC(=O)Nc1ccccn1)=N\NC(=O)c1ccccc1O,16.4µM*,20.6µM*,4.11µM*,-24.3%,9.2µM*,-36.6%
CC(C)C[C@@H](CNCC(=O)[C@H](CC(=O)O)NC(=O)c1[nH]cnc1C(=O)N[C@H](CN)CC(C)C)NC(=O)c1nc[nH]c1C(=O)N[C@@H](C)C(=O)O,3.5%,4.8%,12.6%,-3.1%,11.5%,-0.4%
C=C1C(=O)[C@]23C[C@H]1CCC2[C@@]1(C)C(C[C@@H]3O)[C@](C)(C(=O)O)C[C@H](O)[C@@H]1O (some centres not stated),8.0%,27.6%,2.1%,-3.8%,-1.8%,-1.6%
C/C(=N\NC(=O)C(c1ccccc1)c1ccccc1)c1ccccn1,4.61µM*,9.2µM*,4.61µM*,?,5.8µM*,-12.7%
C[C@]12C(=O)N(c3ccccc3)C(=O)N1[C@@H]1c3ccccc3OC[C@@H]1[C@H]2c1ccccc1,16.4µM*,24.5%,14.6µM*,9.2%,-7.0%,-11.3%
Cc1cc(/C=C(\C#N)C(=O)NCc2ccccc2)c(C)[nH]1,?,-25.0%,?,5.6%,-15.3%,1.2%
CCC[C@H]1CN(Cc2cccnc2)C(=O)[C@@H]1CC(=O)Nc1ccc(Br)cc1,?,2.1%,-29.7%,-7.4%,-15.4%,-17.5%
OC(c1ccc(F)c(F)c1)c1nc(-c2ccc(Cl)cc2)cs1 (configuration not stated),16.4µM*,-17.6%,?,?,?,-53.4%
COc1ccc(CN2CCN(C(=O)CCC(=O)Nc3nnc(C(F)(F)F)s3)CC2)cc1F,-15.0%,-22.8%,-27.2%,-6.5%,-11.5%,-6.4%
